Measured values taken from PubChem BioAssay (NCI).
The panel holds about 83,000 compounds, 20% with a hit somewhere; the sample as a whole holds those more often.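 How to read the values: 0–100, growth inhibition (40 = 60% inhibited); 0, no net growth; -100 to 0, cell death (-40 = 40% of starting cells died; -100 = all dead).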 Values without a mark were called inactive. Activity calls are given as the source filed them. Rule for the calls: active = growth percent below 10; inactive = the rest.

How the values were obtained:
Test in all cases: NCI-60 one-dose screen, 48 h (100 = growth as untreated, 0 = no growth, -100 = all killed)
HCT-15 colon = conditions: 10 µM unless noted
HT29 colon = conditions: 10 µM unless noted
SNB-75 CNS = conditions: 10 µM unless noted
SNB-19 CNS = conditions: 10 µM unless noted
U251 CNS = conditions: 10 µM unless noted
PC-3 prostate = conditions: 10 µM unless noted
SK-MEL-5 melanoma = conditions: 10 µM unless noted
UACC-62 melanoma = conditions: 10 µM unless noted
LOX IMVI melanoma = conditions: 10 µM unless noted
SK-MEL-28 melanoma = conditions: 10 µM unless noted
SK-MEL-2 melanoma = conditions: 10 µM unless noted
SN12C renal = conditions: 10 µM unless noted
UO-31 renal = conditions: 10 µM unless noted
TK-10 renal = conditions: 10 µM unless noted
ACHN renal = conditions: 10 µM unless noted
CAKI-1 renal = conditions: 10 µM unless noted
A498 renal = conditions: 10 µM
HL-60(TB) leukemia = conditions: 10 µM unless noted
CCRF-CEM leukemia = conditions: 10 µM unless noted
EKVX NSCLC = conditions: 10 µM unless noted

Structure (SMILES)	growth (HCT-15 colon)	growth (HT29 colon) [%]	growth (SNB-75 CNS)	growth (SNB-19 CNS) [%]	growth (U251 CNS) [%]	growth (PC-3 prostate) [%]	growth (SK-MEL-5 melanoma)	growth (UACC-62 melanoma) [%]	growth (LOX IMVI melanoma)	growth (SK-MEL-28 melanoma) [%]	growth (SK-MEL-2 melanoma) [%]	growth (SN12C renal) [%]	growth (UO-31 renal) [%]	growth (TK-10 renal) [%]	growth (ACHN renal) [%]	growth (CAKI-1 renal) [%]	growth (A498 renal) [%]	growth (HL-60(TB) leukemia)	growth (CCRF-CEM leukemia)	growth (EKVX NSCLC) [%]
C/C(=C\c1ccn(-c2ccccc2N)n1)[C@@H]1C[C@@H]2O[C@]2(C)CCC[C@H](C)[C@H](O)[C@@H](C)C(=O)C(C)(C)[C@@H](O)CC(=O)O1	16.6%	15.1	-4.54% (active)	29.1	27.2	14.3	12.2%	19.9	28.5%	58.8	33.2	38	41.5	51.6	46.3	40.4	13	9.72% (active)	19.6%	–
NC(CCl)CCl	87.3%	97.8	90.3%	105	99.8	104	99.4%	99.9	106%	98.3	124	101	93.3	111	104	99.3	111	123%	–	–
CCCOC(=O)N[C@H]1CCc2c(Br)c(OC)c(OC)c(OC)c2-c2ccc(SC)c(=O)cc21	7.9% (active)	12.2	19.6%	23.1	17.6	21.1	-29.9% (active)	17.8	8.1% (active)	64.7	34.2	–	20.7	43	27.6	11.2	–	-25.7% (active)	5.05% (active)	40.3
OCCNC(Cc1ccccc1)c1ccc2c(c1)OCO2 (centres undefined)	100%	73	108%	106	92.9	73.1	101%	92.4	93.5%	109	72.2	98.8	78.9	73.2	106	97.1	86.5	79.6%	111%	–
Cn1cc(C=O)c2nccnc21	114%	93	78.5%	110	97.1	107	104%	102	94.5%	94	123	–	106	94.8	109	91.4	–	107%	102%	96.9
O=C(O)C(Cl)(Cl)C(F)(F)F	104%	103	97.7%	105	108	102	103%	105	106%	110	105	104	93.5	98.3	107	95	95.1	110%	100%	–
CCn1nccc1NC(=O)C(=O)c1cn(Cc2ccc(F)cc2)c2cccc(OC)c12	91.8%	112	91%	90.9	92.1	90.6	87.3%	78.4	84.2%	107	48.2	86.9	47.5	120	85.3	98.6	94.1	56.8%	76.6%	–
COc1cc(NC(C)CCCNC2CN3CCC2CC3)c2ncccc2c1 (centres undefined)	65.8%	27	78.1%	86.5	77.7	55.6	70%	38	76.1%	95.3	91.7	86	38.3	79.8	84.9	78.1	57.2	65.9%	77.7%	–
